DT40 TDP1 CPT: DT40-hTDP1 cell growth loss with CPT; 420,000 tested, 12% active; Potency, µM (highest dose often 46.2 µM), for inactives: at the highest dose activity change, negative = growth inhibition, usual class: inhibitors; AID 686979; chicken DT40 Tdp1-/-;hTDP1 cells + 20 nM CPT, ATP luminescence, 48 h; further: nearly all actives have a fitted effect of over 55% in size
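Chicken DT40 Tdp1-/- cells complemented with human TDP1, 400 cells/well, exposed to compounds plus 20 nM camptothecin for at least 48 h at 37 C; viability read as ATP content by CellTiter-Glo luminescence.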
KB-V1 cytotox: KB-V1 MDR subline cytotoxicity; 400,000 tested, 3.4% active; Potency, µM (series often up to 46.1 µM), usual class: cytotoxic; KB-V1 MDR cells viability, CellTiter-Glo, 72 h; AID 1347076; further: nearly all actives have a fitted effect of over 60% in size
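Cytotoxicity toward P-gp-expressing KB-V1 cells was determined as loss of CellTiter-Glo luminescence after 72 h at 37 degrees C. Compounds were tested in quantitative HTS format across a concentration range, with curves fitted to normalized data.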
DT40 TDP1 no CPT: qHTS for Inhibitors of human tyrosyl-DNA phosphodiesterase 1 (TDP1): qHTS in cells in absence of CPT; DT40 Tdp1-/- hTDP1 cells, no CPT, ATP luminescence, 48 h; Potency, µM (titrated, usually from 46.2 µM), for the others: at the top dose activity change, negative = growth inhibition, most hits filed as inhibitors; 420,000 tested, 15% active; AID 686978, 2013; further: nearly all actives have a fitted effect of over 55% in size
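Growth kinetics read by CellTiter-Glo luminescence after ≥48 hr at 37 °C. Cells: DT40 Tdp1-/- stably carrying human TDP1, 400 per well, compound exposure in the absence of CPT (DMSO vehicle).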
HT1080NT lethal: kills 2HG-producing HT-1080-NT fibrosarcoma cells; HT-1080-NT fibrosarcoma viability, CellTiter-Glo ATP luminescence, 48 h; 360,000 tested, 1.6% active; Potency, µM (doses to about 46.1 µM), for inactives: top-dose activity, negative = less viability, actives largely listed as cytotoxic; AID 686970;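 further: NT is the 2HG producing partner of a matched IDH1 knockdown line; 0% = DMSO-treated cells and -100% = media-only wells without cells; nearly all actives have a fitted effect of over 55% in size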
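Luminescent CellTiter-Glo readout after 48 hours of compound exposure at 37 degrees C defined viability of HT-1080-NT cells. Activity was normalized to DMSO wells and cell-free media wells; concentration-response curves were fitted and assigned curve classes.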
HT1080 IDH1KD tx: kills HT-1080 cells with IDH1 knockdown; Potency, µM (titrated, usually from 46.1 µM), for the others: at the top dose activity, negative = toxicity, actives largely listed as cytotoxic; 360,000 tested, 2% active; HT-1080 IDH1 knockdown viability, ATP luminescence, 48 h; AID 686971;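 further: 0% = DMSO wells and -100% = cell-free medium wells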
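IDH1KD HT-1080 cells, 750/well, RPMI + 5% FBS; compound pinned after 2 h settling; 48 h, 37 °C; CellTiter-Glo luminescence; % activity normalised to DMSO and no-cell wells; curves fitted, classed by r2 and efficacy.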
KB-3-1 cytotox: KB-3-1 parental cell cytotoxicity. KB-3-1 viability, CellTiter-Glo ATP luminescence, 72 h. Potency, µM (doses to about 46.1 µM), most hits filed as cytotoxic. AID 1347075. 400,000 tested, 1.4% active; further: nearly all actives have a fitted effect of over 60% in size
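72 h, 37 °C compound treatment of KB-3-1 parental cells; CellTiter-Glo added, 10 min, luminescence read. Data corrected against DMSO-only plates and normalized before curve fitting.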
* hit, by the source's call; i = inactive; ? = inconclusive; · = no result given; ! = a repeat was not active; [ ] = another dose, or the depositor's remark. Only some compounds are listed: those with a hit (about 19% of all), similar ones and a draw of the others. The call rests on the fitted dose curve; in most records, active means well fitted curve in the direction sought with a large enough effect; inconclusive means small, poorly fitted or top-dose-only effect, or another doubt; inactive means no such curve, though single readings can be large; an effect the other way counts as inactive or inconclusive. Unless noted, on the % scale 0 is the no-effect control and ±100 the full control effect; potency means the concentration at half of the fitted maximal effect.

SMILES	DT40 TDP1 CPT	KB-V1 cytotox	DT40 TDP1 no CPT	HT1080NT lethal	HT1080 IDH1KD tx	KB-3-1 cytotox
CC(c1ccco1)N(C(=O)c1cc(Cl)cc(Cl)c1)c1ccccn1 (stereo not given)	9.2µM*	?	8.2µM*	-8.8%	-2.5%	i
C#C[C@]1(O)CC[C@H]2[C@@H]3CCC4=C(CCC(=O)C4)[C@H]3CC[C@@]21C	?	14.6µM*	7.18µM*	-21.0%	0.5%	?
CCOc1ccc(CSC(=N)N)cc1[N+](=O)[O-]	23.1µM*	?	?	?	?	?
Cc1ccc2c(c1)COc1c3ccc(C(=O)NC(C)C)cc3nn1-2	?	i	10.3µM*	0.0%	0.7%	i
CC(C)Nc1ncnc2c1ncn2[C@H]1CN(Cc2cccnc2)C[C@@H](CO)O1	6.5%	i	-0.9%	15.9%	6.9%	i
Cc1ccc(CCNC(=O)C2CCN(c3nnc(C)c4c(C)n(-c5ccccc5)nc34)CC2)cc1	?	i	-14.1%	·	·	i
CCOC(=O)N/N=C(C)/C=C/c1ccccc1	0.366µM*	i	0.082µM*	1.8%	12.4%	i
O=C(C[n+]1cccc2cc(Cl)ccc21)c1cccc([N+](=O)[O-])c1	-5.4%	?	?	·	·	i
CC1CCCN(S(=O)(=O)c2ccc(C(=O)Nc3nnc(-c4ccccn4)o3)cc2)C1 (stereo not given)	?	?	20.6µM*	-3.4%	-5.7%	?
Cc1ccnc(NC(=O)CCCOc2cc(=O)n(C)c3ccccc23)c1	?	8.2µM*!	?	?	?	3.66µM*!
CC1(C)CC(=O)C/C(=N/NC(=O)COc2ccc3ccccc3c2Br)C1	?	i	?	0.5%	?	i
O=C(/C=C/c1cccc(F)c1)NC1CCN(Cc2ccccc2)CC1	-13.0%	i	?	-5.6%	2.8%	i
CCCCN1C[C@H](Cc2ccccc2)[C@@H](CC(=O)Nc2ccccc2)C1=O	16.4µM*	?	?	-1.1%	-3.6%	?
O=C(NCc1csc(-c2cccs2)n1)Nc1ccc(F)cc1F	?	i	11.6µM*	-9.9%	-1.7%	i
O=[N+]([O-])c1ccc(Sc2ccncn2)c([N+](=O)[O-])c1	1.03µM*	?	0.651µM*	18.4µM*	14.6µM*	11.6µM*
CCC1CCCCN1CCCNC(=O)c1ccc2nc(N3CCC(C)CC3)sc2c1 (stereo not given)	?	i	?	?	?	?
COc1ccc(-n2cc(-c3ccccc3)c3c(N4CCCC(C)C4)ncnc32)cc1 (stereo not given)	16.4µM*	·	10.3µM*	·	·	·
CCNc1ncc2nc(C)c(=O)n(-c3ccc(OC)cc3)c2n1	?	·	2.06µM*	·	·	·
COc1cccc(/C=N/N2CCOCC2)c1O	2.8%	i	1.8%	3.7%	4.3%	i
O=C(Nc1cccs1)Nc1ccc(F)cc1F	23.1µM*	i	14.6µM*	8.9%	1.5%	i
CN(C)S(=O)(=O)c1ccc(Cl)c(NC(=O)COC(=O)/C=C/c2cnc3ccccc3n2)c1	-29.9%	i	-8.3%	-1.7%	0.0%	i
CC(C)C[C@H]1CN([C@@H](Cc2ccc(O)cc2)CN2CCC[C@@H]2CN2C(=S)NC[C@@H]2Cc2ccccc2)C(=S)N1CC1CCCCCC1	?	i	20.6µM*	?	-26.1%	i
O=C(CNC(=O)c1ccc(F)cc1)Nc1ccccc1C(F)(F)F	3.9%	i	4.8%	12.4%	17.0%	i
CN(C)c1ccc(/C=C(/NC(=O)c2ccccc2)C(=O)NCCCn2ccnc2)cc1	31.8%	i	-4.1%	0.6%	0.0%	i
COc1cc(-c2cc(C(=O)Nc3ccncc3)c3ccccc3n2)cc(OC)c1OC	2.91µM*	?	1.3µM*	1.0%[9.24 µM]	-0.8%	i
SMILES	DT40 TDP1 CPT	KB-V1 cytotox	DT40 TDP1 no CPT	HT1080NT lethal	HT1080 IDH1KD tx	KB-3-1 cytotox
COc1cccc(Cn2nnc3c(=O)[nH]c(C4CCN(C(=O)c5ccccc5Cl)CC4)nc32)c1	?	i	?	·	·	i
Cc1cccc(N(C(=O)Cn2nnc3ccccc32)C(C(=O)NC(C)(C)C)c2ccsc2)c1C (stereo not given)	?	i	16.4µM*	1.9%	3.7%	i
CC(=O)c1cccc(NC(=O)Cn2c(C)c3cnn(-c4ccccc4)c(=O)c3c2C)c1	20.6µM*	i	-19.3%	·	·	i
NNc1nnc2c3cc(F)ccc3n(CCc3ccccc3)c2n1	?	?	16.4µM*	?	?	23.1µM*
COC(=O)c1cc(OC)c(OC)cc1NC(=O)CCN1C(=O)C2CCCCC2C1=O (stereo not given)	4.2%	i	-2.5%	-2.7%	2.1%	i
COCCN(C(=O)CSc1nnc(-c2ccc(C)cc2)n1N)c1c(N)n(Cc2ccccc2)c(=O)[nH]c1=O	8.2%	i	-3.7%	-0.2%	-1.3%	i
CCC(C)NC(=O)Cn1c(=O)n(-c2ccc(C)cc2)c(=O)c2ccccc21 (stereo not given)	-4.1%	i	1.0%	·	·	i
CCC1Oc2ccc(C)cc2N(CC(=O)N2CCN(c3ccccc3OC)CC2)C1=O (stereo not given)	?	·	16.4µM*	·	·	·
COc1ccc(Cl)cc1NC(=O)CN1CCCC1	0.7%	i	-2.8%	-19.1%	-18.8%	i
Cc1ccccc1-n1c(SCC(=O)N2CCN(c3ccccc3)CC2)nnc1-c1ccncc1	16.4µM*	3.66µM*	20.6µM*	8.3%	1.6%	i
CCN(CC(=O)NCc1ccc(Cl)cc1)C(=O)c1ccc(C#N)cc1	20.6µM*	i	?	-0.4%	2.4%	i
COc1cc(OC)cc(C(=O)NCC(=O)N2CCCCC2)c1	-12.8%	i	3.1%	-2.7%	0.9%	i
COc1ccc(NC(=O)N(C)C[C@@H]2OCc3ccccc3-c3c(n(C)c4ccccc34)C(=O)N([C@H](C)CO)C[C@H]2C)c(OC)c1	14.6µM*	i	?	-23.5%	-20.6%	?
COc1ccc(C(=O)Nc2cccc(C(=O)NCc3ccco3)c2)cc1	?	i	?	?	?	?
CCNc1ncc2nc(-c3cc(F)cc(F)c3)c(=O)n(-c3ccc(OC)cc3)c2n1	7.0%	·	-7.6%	·	·	·
Cc1ccc(Nc2nc(-c3ccc(S(=O)(=O)N4CCOCC4)cc3)cs2)cc1	?	?	?	?	?	i
O=C(Nc1nccs1)c1ccc(-c2ccc(F)c(Cl)c2)o1	?	i	?	2.4%	-9.0%	i
Cc1nn(-c2cccc(Cl)c2)nc1C(=O)Nc1cccc(C(=O)NC2CC2)c1	?	?	10.3µM*	-1.0%	-6.5%	i
COc1ccc(S(=O)(=O)N2CCOC2CNC(=O)C(=O)NCCc2ccc(OC)c(OC)c2)cc1C (stereo not given)	?	?	16.4µM*	1.5%	1.8%	i
